Among the data in PubChem BioAssay (Tox21) are Potency and outcome values, retold here.

Experiment [1] can be described thus: qHTS assay to identify small molecule agonists of the sonic hedgehog signaling (Shh) pathway (AID 1259368; calls by dose curve;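 also: NIH/3T3-derived 3T3Gli1-Luc cells carrying a stable Gli1-driven firefly luciferase reporter; series mostly up to about 92 µM; nearly all actives have a fitted effect of over 15% in size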). The essentials: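 A Gli1 transcriptional response element controlled firefly luciferase in 3T3Gli1-Luc cells. Compounds and a positive control were added 4 hr after plating, and cells were incubated a further 24 hr at 37 C before luminescence detection.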
A general note: In qHTS, concentration-response curves come from the screen itself.

Experiment [2] can be described thus: qHTS assay to identify small molecule antagonists of the sonic hedgehog signaling (Shh) pathway (AID 1259369; calls by dose curve; also: nearly all actives have a fitted effect of over 45% in size). The essentials: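 For antagonist detection, the reporter line received test compounds together with conditioned medium, incubated 24hr at 37 C, 5% CO2, then luminescence was recorded following 30min room-temperature luciferase reagent incubation.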
Experiment [3] concerns the target Estrogen receptor beta (Homo sapiens) (UniProt Q92731). The experiment can be described thus: qHTS assay to identify small molecule antagonists of the estrogen receptor beta (ER-beta) signaling pathway (AID 1259378; active = well fitted inhibition curve with a large enough effect in the signal ratio in the repeat runs, not every such curve was filed as active; the % refers to the signal ratio). The essentials:
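ER-beta-UAS-bla HEK293T (GripTite) cells in 2% charcoal-stripped FBS medium were preincubated 6 hr at 37C, dosed with compound, then stimulated with 1 nM E2 (final) for 16 hr; beta-lactamase reporter read by B/G FRET fluorescence after 2 hr substrate loading.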

Experiment [4] can be described thus: qHTS assay to identify small molecule agonists of the androgen receptor (AR) signaling pathway in the presence of an antagonist - cell viability counter screen (AID 1259379).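 Also: MDA-kb2 human breast cancer cells carrying an MMTV luciferase reporter; series mostly up to about 92 µM; nearly all actives have a fitted effect of over 25% in size.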 The essentials:
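Seed MDA-kb2 at 3,000 cells/well; incubate 5 hr, 37C, 0% CO2. Add nilutamide to 3.0uM final, then pin compounds at 15 concentrations. Incubate 16 hr. Add CellTiter-Fluor at 15 hr, read fluorescence after 1 hr.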

A short description of experiment [5]: qHTS assay to identify small molecule agonists of the estrogen receptor beta (ER-beta) signaling pathway - cell viability counter screen (AID 1259380). Also: nearly all actives have a fitted effect of over 30% in size. The essentials:
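CellTiter-Glo read, 30 min RT, same wells as bla assay; cells ER-beta-UAS-bla HEK293T; 16 hr compound, 37C; medium 2% charcoal-stripped FBS.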

Experiment [6] is described as follows: qHTS assay to identify small molecule agonists of the estrogen receptor alpha (ER-alpha) signaling pathway in the presence of an antagonist - cell viability counter screen (AID 1259386).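 Also: series mostly up to about 92 µM; cells exposed to compounds for 22 h at 37 °C before the viability read; nearly all actives have a fitted effect of over 30% in size.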 The essentials: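 Viability counter screen using VM7Luc4E2 (full-length ER-alpha, four ERE-luciferase). The cells were treated with compounds alongside ICI-182,780 10.0nM for 22hr, and live-cell protease fluorescence was quantified with CellTiter-Fluor.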

Experiment [7] concerns the target Progesterone receptor (Homo sapiens) (UniProt P06401). The experiment can be described thus: qHTS assay to identify small molecule antagonists of the progesterone receptor (PR) signaling pathway (AID 1346795; active = well fitted inhibition curve with a large enough effect in the signal ratio in the repeat runs, not every such curve was filed as active; the % refers to the signal ratio). The essentials:
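Beta-lactamase reporter, HEK293T PR-UAS-bla line; 2% charcoal-stripped FBS; 6 hr pre-incubation, 37C/5% CO2. Compound + R5020 1 nM final, 16 hr. LiveBLAzer B/G FRET substrate, 2 hr RT; fluorescence intensity read.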

The nature of experiment [8]: qHTS assay to identify small molecule antagonists of the progesterone receptor (PR) signaling pathway - cell viability counter screen (AID 1346798). Also: series mostly up to about 92 µM; nearly all actives have a fitted effect of over 50% in size. The essentials: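 Luminescence readout (CellTiter-Glo, 30 min, RT) of viability in PR-UAS-bla HEK293T cells exposed to compound and R5020 agonist for 16 hr at 37C, 5% CO2; run in the same wells as the beta-lactamase reporter read.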

Experiment [9] in a line: qHTS assay to identify small molecule agonists of the progesterone receptor (PR) signaling pathway - cell viability counter screen (AID 1346799; calls by dose curve; also: nearly all actives have a fitted effect of over 45% in size; also: potency is read from the fitted curve at half-maximal effect). The essentials:
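HEK293T PR-UAS-bla, 3,000 cells/well, 2% charcoal-stripped FBS; 6 h settle, compound 16 h at 37C/5% CO2; LiveBLAzer 2 h RT, then CellTiter-Glo 30 min RT, luminescence read.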

Experiment [10] can be described thus: qHTS assay to identify small molecule agonists of the TGF-beta/Smad signaling pathway - cell viability counter screen (AID 1346829). Also: top concentration of the series differs between compounds; nearly all actives have a fitted effect of over 45% in size. The essentials:
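Compound-treated SBE-bla HEK 293T cells (5 hr, 37 C) were assessed for viability with CellTiter-Glo in parallel with the reporter read.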

A short description of experiment [11]: qHTS assay to identify small molecule agonists of the TGF-beta/Smad signaling pathway (AID 1346859; active = well fitted activation curve with a large enough effect in the signal ratio in the repeat runs, not every such curve was filed as active; the % refers to the signal ratio; also: series mostly up to about 77 µM). The essentials: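 Read-out: fluorescence at 460 and 530 nm (405 nm excitation) after a 2 hr room-temperature incubation with beta-lactamase FRET substrate. SBE-bla HEK 293T cells had been treated with test compounds for 5 hr at 37 C.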
The target in experiment [12] is Thyrotropin-releasing hormone receptor (Homo sapiens) (UniProt P34981). The experiment is described as follows: qHTS assay to identify small molecule antagonists of the thyrotropin-releasing hormone receptor (TRHR) signaling pathway (AID 1346877; active = well fitted inhibition curve with a large enough effect in the repeat runs, not every such curve was filed as active; also: series mostly up to about 51 µM). The essentials: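 Following an 18 h incubation at 37 °C and a 2 h calcium dye load, TRHR-HEK293 cells were exposed to compound (5 min, room temperature) and challenged with TRH, 1 nM final.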

The nature of experiment [13]: qHTS assay to identify small molecule antagonists of the estrogen receptor beta (ER-beta) signaling pathway - cell viability counter screen (AID 1259382). Also: series mostly up to about 92 µM; nearly all actives have a fitted effect of over 55% in size. The essentials:
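In this multiplexed counter screen, cells were seeded at 2,000 per well in medium with 2% charcoal-stripped FBS and incubated 6 hr before compound and 1nM final E2 were added. Sixteen hours later, ATP-based luminescence reported viability.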

In experiment [14] the target is Estrogen receptor (Homo sapiens) (UniProt P03372). The experiment is described as follows: qHTS assay to identify small molecule agonists of the estrogen receptor alpha (ER-alpha) signaling pathway in the presence of an antagonist (AID 1259383; calls by dose curve; also: top concentration of the series differs between compounds; nearly all actives have a fitted effect of over 15% in size). The essentials:
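Stably transfected VM7Luc4E2 reporter cells, kept 5 days in charcoal-stripped serum, received ICI-182,780 at 10.0nM final before compound addition. Following 22hr incubation at 37C and 5% CO2, luciferase signal was read by luminescence.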

A short description of experiment [15]: qHTS assay to identify small molecule antagonists of the TGF-beta/Smad signaling pathway - cell viability counter screen (AID 1346824). Also: nearly all actives have a fitted effect of over 50% in size. The essentials:
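SBE-bla HEK 293T cells were plated overnight at 37 C, then given compounds in DMSO plus TGF-beta1 (added as 0.25 ng/mL solution) for 5 hr. After the bla read, CellTiter-Glo was added to the same wells and luminescence read after 30 min at room temperature.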

The target in experiment [16] is Progesterone receptor (Homo sapiens) (UniProt P06401). The experiment can be described thus: qHTS assay to identify small molecule agonists of the progesterone receptor (PR) signaling pathway (AID 1346784; calls by dose curve; also: nearly all actives have a fitted effect of over 30% in size). The essentials:
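HEK 293T PR-UAS-bla reporter cells, 2% charcoal-stripped FBS; 6 hr settle at 37C/5% CO2, compound (DMSO) 16 hr, LiveBLAzer B/G FRET substrate 2 hr RT, fluorescence intensity read.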

Experiment [17] concerns the target Thyrotropin receptor (Homo sapiens) (UniProt P16473). The experiment can be described thus: qHTS assay to identify small molecule antagonists of the thyroid stimulating hormone receptor (TSHR) signaling pathway (AID 1259385; calls by dose curve; also: nearly all actives have a fitted effect of over 20% in size). The essentials: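 TSHR-HEK293 cells were plated and held 18 h at 37C/5% CO2, then given compound plus Ro20-1724 and stimulated with TSH at 1.5 ng/mL final. After 30 min at room temperature, cAMP was detected with cAMP-d2/anti-cAMP-cryptate (1 h) by fluorescence.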

Experiment [18] in a line: qHTS assay to identify small molecule agonists or antagonists of the thyroid stimulating hormone receptor (TSHR) signaling pathway - wild type cell line counter screen (AID 1259384; calls by dose curve). The essentials:
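Wild-type HEK293 cells were plated 18 h at 37 C/5% CO2, pin-dosed with compound plus Ro20-1724 medium, held 30 min at room temperature, then given cAMP-d2 and anti-cAMP-cryptate; fluorescence was read after 1 h. Fifteen concentrations, triplicate.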

Experiment [19] addresses Androgen receptor (Homo sapiens) (UniProt P10275). The experiment can be described thus: qHTS assay to identify small molecule agonists of the androgen receptor (AR) signaling pathway in the presence of an antagonist (AID 1259381; calls by dose curve; also: nearly all actives have a fitted effect of over 15% in size). The essentials:
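Test compounds at 15 concentrations were incubated for 16hr with MDA-kb2 reporter cells in presence of 3.0uM nilutamide (final). Signal: ONE-Glo luciferase luminescence.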

SMILES strings stand for the structures. Unmarked numbers belong to inactive results. Results filed as inconclusive are left out. Active and inactive are the calls of the source. Unless noted, calls follow the shape of the dose curve; as a rule, active = well fitted curve in the direction sought with a large enough effect in the repeat runs; inconclusive = weak or mixed curves; inactive = no such curve, though single readings can be large; an effect the other way counts as inactive or inconclusive.

Estrogen receptor (Homo sapiens), sequence (P03372 whole entry, looked up): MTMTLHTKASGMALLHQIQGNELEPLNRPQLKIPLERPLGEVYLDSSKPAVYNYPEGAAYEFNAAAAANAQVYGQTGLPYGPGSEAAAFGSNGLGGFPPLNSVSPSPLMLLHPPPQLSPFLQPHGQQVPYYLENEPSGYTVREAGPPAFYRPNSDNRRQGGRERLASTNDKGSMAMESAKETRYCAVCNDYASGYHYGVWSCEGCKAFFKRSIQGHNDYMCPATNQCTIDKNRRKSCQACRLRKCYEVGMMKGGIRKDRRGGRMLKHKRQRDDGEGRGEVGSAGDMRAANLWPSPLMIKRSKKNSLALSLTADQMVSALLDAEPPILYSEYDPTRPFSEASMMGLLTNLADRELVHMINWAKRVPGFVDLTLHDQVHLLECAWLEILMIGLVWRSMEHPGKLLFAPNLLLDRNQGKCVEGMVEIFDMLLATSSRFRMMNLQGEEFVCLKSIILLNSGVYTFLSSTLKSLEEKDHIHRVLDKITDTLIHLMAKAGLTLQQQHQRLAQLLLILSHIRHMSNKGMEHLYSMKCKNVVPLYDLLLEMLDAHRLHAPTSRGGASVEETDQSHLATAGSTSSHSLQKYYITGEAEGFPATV
Estrogen receptor beta (Homo sapiens), sequence (Q92731 whole entry, looked up): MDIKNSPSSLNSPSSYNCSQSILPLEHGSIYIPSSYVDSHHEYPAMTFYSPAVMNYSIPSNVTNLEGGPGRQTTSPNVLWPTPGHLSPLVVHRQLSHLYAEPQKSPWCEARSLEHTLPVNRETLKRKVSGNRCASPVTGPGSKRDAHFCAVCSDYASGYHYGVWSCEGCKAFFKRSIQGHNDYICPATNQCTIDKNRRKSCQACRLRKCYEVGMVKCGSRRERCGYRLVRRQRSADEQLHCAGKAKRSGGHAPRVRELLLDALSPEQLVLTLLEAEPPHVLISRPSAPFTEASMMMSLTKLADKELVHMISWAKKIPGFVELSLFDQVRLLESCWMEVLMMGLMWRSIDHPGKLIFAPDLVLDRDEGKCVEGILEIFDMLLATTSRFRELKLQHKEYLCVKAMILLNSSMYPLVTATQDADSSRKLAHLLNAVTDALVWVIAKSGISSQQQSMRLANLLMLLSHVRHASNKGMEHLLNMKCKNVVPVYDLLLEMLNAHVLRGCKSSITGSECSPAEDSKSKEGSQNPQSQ
Thyrotropin-releasing hormone receptor (Homo sapiens), sequence (P34981 whole entry, looked up): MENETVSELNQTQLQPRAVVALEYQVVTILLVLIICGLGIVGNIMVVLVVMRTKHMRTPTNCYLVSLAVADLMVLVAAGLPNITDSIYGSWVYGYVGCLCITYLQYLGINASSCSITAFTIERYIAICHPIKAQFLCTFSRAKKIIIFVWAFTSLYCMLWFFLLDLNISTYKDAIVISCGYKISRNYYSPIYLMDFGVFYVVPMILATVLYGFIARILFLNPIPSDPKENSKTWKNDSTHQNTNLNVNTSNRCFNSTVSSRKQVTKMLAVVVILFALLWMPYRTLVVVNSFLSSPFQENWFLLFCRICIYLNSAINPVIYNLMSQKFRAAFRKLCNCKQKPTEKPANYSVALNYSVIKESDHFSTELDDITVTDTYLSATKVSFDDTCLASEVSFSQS
Thyrotropin receptor (Homo sapiens), sequence (P16473 whole entry, looked up): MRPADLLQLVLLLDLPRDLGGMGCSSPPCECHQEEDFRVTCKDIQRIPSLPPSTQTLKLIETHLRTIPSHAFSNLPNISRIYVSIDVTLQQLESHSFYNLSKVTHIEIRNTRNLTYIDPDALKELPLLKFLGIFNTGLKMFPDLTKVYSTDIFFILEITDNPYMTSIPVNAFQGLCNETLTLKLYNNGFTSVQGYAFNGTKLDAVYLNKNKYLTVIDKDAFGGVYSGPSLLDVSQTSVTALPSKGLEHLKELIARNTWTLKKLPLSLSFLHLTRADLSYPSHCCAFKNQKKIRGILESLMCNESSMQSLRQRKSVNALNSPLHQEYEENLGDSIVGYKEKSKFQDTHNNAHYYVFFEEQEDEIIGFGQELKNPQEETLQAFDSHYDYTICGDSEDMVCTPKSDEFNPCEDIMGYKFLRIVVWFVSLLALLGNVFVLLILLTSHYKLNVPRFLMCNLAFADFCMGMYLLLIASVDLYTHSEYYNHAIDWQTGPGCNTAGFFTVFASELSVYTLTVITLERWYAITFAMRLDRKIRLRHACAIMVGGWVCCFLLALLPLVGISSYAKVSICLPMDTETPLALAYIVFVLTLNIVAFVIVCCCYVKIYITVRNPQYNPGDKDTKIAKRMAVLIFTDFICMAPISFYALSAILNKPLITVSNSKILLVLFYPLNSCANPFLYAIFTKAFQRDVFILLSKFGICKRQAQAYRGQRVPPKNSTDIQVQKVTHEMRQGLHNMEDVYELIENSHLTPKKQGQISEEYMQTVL
Progesterone receptor (Homo sapiens), sequence (P06401 whole entry, looked up): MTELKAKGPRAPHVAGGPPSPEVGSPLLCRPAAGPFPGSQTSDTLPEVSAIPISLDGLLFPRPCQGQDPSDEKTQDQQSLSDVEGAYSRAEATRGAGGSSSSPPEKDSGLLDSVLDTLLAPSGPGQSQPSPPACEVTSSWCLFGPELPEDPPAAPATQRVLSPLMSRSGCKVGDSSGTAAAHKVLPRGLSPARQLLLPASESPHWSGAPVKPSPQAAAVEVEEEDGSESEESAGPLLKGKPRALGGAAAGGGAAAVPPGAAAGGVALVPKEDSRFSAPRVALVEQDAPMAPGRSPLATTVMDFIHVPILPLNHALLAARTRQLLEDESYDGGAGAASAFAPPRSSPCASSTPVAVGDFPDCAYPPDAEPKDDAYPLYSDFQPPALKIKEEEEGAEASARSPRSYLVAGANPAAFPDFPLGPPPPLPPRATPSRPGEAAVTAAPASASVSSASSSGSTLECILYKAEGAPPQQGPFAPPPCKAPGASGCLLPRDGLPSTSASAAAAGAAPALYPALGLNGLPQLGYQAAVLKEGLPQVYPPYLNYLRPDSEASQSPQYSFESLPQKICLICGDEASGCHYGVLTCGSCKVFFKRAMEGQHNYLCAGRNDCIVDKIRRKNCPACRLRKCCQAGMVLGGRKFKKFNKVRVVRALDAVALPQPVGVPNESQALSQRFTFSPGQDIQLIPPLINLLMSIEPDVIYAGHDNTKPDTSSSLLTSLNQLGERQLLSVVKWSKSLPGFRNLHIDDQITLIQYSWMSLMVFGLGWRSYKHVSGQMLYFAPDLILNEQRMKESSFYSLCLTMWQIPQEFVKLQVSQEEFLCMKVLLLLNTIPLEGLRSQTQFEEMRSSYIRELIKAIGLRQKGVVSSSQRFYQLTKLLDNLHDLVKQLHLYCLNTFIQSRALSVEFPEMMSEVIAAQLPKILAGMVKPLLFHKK
Androgen receptor (Homo sapiens), sequence (P10275 whole entry, looked up): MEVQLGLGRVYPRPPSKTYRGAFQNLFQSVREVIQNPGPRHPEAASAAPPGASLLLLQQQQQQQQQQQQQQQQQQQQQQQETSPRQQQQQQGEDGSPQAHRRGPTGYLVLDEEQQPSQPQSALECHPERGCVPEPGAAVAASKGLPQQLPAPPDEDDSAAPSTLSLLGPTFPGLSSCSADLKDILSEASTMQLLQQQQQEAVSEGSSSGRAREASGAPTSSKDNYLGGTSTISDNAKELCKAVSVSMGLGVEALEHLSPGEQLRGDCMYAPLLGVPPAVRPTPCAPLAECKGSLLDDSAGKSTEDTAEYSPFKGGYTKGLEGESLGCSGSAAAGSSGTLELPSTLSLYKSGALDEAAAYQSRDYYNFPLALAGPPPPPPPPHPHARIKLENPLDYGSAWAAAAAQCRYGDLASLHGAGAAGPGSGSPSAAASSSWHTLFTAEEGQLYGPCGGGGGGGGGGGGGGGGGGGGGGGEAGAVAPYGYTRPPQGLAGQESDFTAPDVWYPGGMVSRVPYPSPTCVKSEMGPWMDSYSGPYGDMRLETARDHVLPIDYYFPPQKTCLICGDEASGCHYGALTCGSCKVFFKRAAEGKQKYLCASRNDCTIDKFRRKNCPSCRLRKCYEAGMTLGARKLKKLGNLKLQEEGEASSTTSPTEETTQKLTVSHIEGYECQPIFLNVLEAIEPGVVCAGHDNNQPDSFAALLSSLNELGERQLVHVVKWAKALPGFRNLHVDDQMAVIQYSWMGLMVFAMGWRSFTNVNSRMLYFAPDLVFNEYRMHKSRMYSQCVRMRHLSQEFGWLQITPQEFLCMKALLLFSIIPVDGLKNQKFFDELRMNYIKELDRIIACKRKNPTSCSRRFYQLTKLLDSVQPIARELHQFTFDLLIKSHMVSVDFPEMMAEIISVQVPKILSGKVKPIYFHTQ

For the compound `CC(O)CN(CCCN(C)C)CCCN(C)C` (stereo not drawn), the Potency entry in experiment [1], in [2], in experiment [3], in [4], in [5] and in experiment [7] was “inactive” in each case. Besides, the Potency result in experiment [8] and in experiment [9] was “inactive” each time. The result in experiment [6], in experiment [10], in experiment [11] and in experiment [12] was inactive.

On to `Cc1c(C)n(CCN(C)C)c2ccc(C(=O)OCCN(C)C)cc12`, for which the Potency entry in [1], in experiment [2], in experiment [3], in [4], in experiment [13] and in [14] was “inactive” in each case. Besides, the outcome in experiment [6], in experiment [15], in experiment [10], in experiment [11] and in experiment [12] was inactive.

Turning to `CCCCN(CCO)CCO`, the Potency entry in experiment [1], in experiment [2], in experiment [3], in [5], in experiment [13] and in [14] was “inactive” throughout. Further, the Potency entry in experiment [7] and in [8] was “inactive” each time. Besides, the outcome in experiment [6], in experiment [10], in experiment [11] and in experiment [12] was inactive.

Turning to `C1=C\CC/C=C\CC/C=C\CC/1`, the Potency entry in experiment [1], in experiment [2], in experiment [3], in [5], in [13] and in [16] was “inactive” in each case. For the same compound, the Potency entry in experiment [7], in [8] and in experiment [9] was “inactive” each time. Also, the outcome in experiment [6], in experiment [15], in experiment [10] and in experiment [11] was inactive.

Turning to `O=C(O)C(O)[C@H](O)[C@@H](O)[C@H](O)[C@H](O)CO` (stereo partly drawn), the Potency result in experiment [1], in [2], in experiment [3], in experiment [4], in experiment [14] and in [17] was “inactive” each time. Further, the Potency entry in experiment [7] was “inactive”. Also, the result in [6], in experiment [15], in experiment [10] and in experiment [11] was inactive. In [9], the Potency was 49.1 µM (active).

As for `CNc1ncnc2nc[nH]c12`, the Potency result in [1], in experiment [2], in experiment [4], in experiment [5], in [13] and in [14] was “inactive” throughout. Moreover, the Potency entry in [17], in [7], in [8] and in experiment [9] was “inactive” in each case. Moreover, the outcome in [18], in experiment [6], in [15], in experiment [11] and in experiment [12] was inactive.

Consider `C1COCCO1`, for which the Potency entry in experiment [1], in experiment [2], in experiment [4], in experiment [5], in [19] and in [13] was “inactive” in each case. Also, the Potency entry in experiment [14], in experiment [16], in [7], in experiment [8] and in experiment [9] was “inactive” throughout. In addition, the result in experiment [6], in experiment [15], in [11] and in experiment [12] was inactive.

For the compound `COc1ccc2cc(C=O)ccc2c1`, the Potency result in [1], in experiment [2], in experiment [3], in [5], in experiment [19] and in experiment [13] was “inactive” throughout. Also, the Potency entry in [14], in experiment [17], in [16], in experiment [8] and in [9] was “inactive” throughout. Besides, the outcome in experiment [18], in [6], in experiment [15], in experiment [11] and in experiment [12] was inactive.

As to `OCC(CO)(CO)COCC(CO)(CO)CO`, the Potency result in [1], in experiment [2], in experiment [4], in experiment [5], in [13] and in experiment [14] was “inactive” each time. Besides, the Potency entry in experiment [17], in experiment [16], in [7], in experiment [8] and in [9] was “inactive” each time. In addition, the compound was classed as inactive in experiment [18], in experiment [6], in [15], in experiment [10], in experiment [11] and in experiment [12].
